Values joined by “and” are separate entries in the source; they are usually repeats but may differ in a detail not shown here. Identical values can stand only once. Records with an inconclusive call do not appear. Active and inactive are the calls of the source. Unless noted, calls come from the whole dose curve; as a rule, active = well fitted curve in the direction sought with a large enough effect; inconclusive = small, poorly fitted or top-dose-only effect, or another doubt; inactive = no such curve, though single readings can be large; an effect the other way counts as inactive or inconclusive.
How the values were obtained:
[1] = molecular target: Glucocorticoid receptor (Homo sapiens) (UniProt P04150); assay: GR-GFP Redistribution (AID 450;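 active = compounds whose dose series gives a full or clear partial fitted curve of increased nuclear translocation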; note: potency is the fitted concentration of half-maximal effect); conditions: U2OS GR-GFP nuclear translocation, laser cytometry, 2 h
Glucocorticoid receptor (Homo sapiens), sequence (P04150 whole entry, looked up, the tested form may be a part): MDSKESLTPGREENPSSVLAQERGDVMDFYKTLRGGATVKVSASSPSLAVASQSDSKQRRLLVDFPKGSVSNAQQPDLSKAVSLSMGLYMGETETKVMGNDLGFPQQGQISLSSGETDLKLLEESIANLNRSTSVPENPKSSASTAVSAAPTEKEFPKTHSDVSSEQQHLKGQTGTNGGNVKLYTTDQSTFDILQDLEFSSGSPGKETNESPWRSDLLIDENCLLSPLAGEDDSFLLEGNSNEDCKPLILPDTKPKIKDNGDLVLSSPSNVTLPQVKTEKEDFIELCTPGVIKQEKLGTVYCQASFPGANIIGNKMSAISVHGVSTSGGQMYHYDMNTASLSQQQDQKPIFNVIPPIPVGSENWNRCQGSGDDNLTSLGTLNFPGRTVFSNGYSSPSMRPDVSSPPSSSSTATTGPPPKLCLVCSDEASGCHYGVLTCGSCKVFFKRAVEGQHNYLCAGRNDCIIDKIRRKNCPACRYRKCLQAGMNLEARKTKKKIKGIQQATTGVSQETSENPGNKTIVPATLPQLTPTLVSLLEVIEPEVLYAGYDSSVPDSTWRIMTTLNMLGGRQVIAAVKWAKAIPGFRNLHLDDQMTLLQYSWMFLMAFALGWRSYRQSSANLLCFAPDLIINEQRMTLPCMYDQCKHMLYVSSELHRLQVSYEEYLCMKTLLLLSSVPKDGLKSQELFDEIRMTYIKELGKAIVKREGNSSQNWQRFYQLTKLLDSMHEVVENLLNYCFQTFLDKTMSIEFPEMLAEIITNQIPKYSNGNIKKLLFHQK

[2] = molecular target: Glucocorticoid receptor (Homo sapiens) (UniProt P04150); assay: GR-EFC Redistribution (AID 451; calls by dose curve; note: potency is the fitted concentration of half-maximal effect); conditions: CHO-K1 GR-EFC translocation, beta-gal luminescence, 2 h
Summary of the method: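 CHO-K1 cells stably expressing nuclear-localized β-gal enzyme acceptor and GR fused C-terminally to the enzyme donor fragment; ligand-driven nuclear translocation restores β-gal by complementation. Compounds titrated up to 46 uM final, 2 h at 37 °C; luminescence read.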

[3] = molecular target: Mitogen-activated protein kinase 10 (Mus musculus) (UniProt Q61831); assay: JNK3 AlphaScreen Assay (AID 530; active = well fitted curve in either direction with a large enough effect, not every such curve was filed as active;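 note: kinase came from lysate of stimulated human HepG2 cells; signal reports phosphorylation of biotinylated GST-cJun 1-79 at Ser73 with 10 µM ATP; % is set by controls: 0 for no effect and ±100 for the full control effect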); conditions: JNK3 lysate, c-Jun phosphorylation; series mostly up to 57.1 µM
Summary of the method: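 JNK3 came from HepG2 lysates pre-activated with IL-1beta and TNF-alpha and phosphorylated biotinylated GST-cJun (1-79) at 10 uM ATP, pH 7.6, room temperature. Compounds were titrated. AlphaScreen signal used anti-phospho-cJun (Ser73) antibody.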

[4] = qHTS Assay for Lipid Storage Modulators (AID 1519; calls by dose curve; for activity change, negative = inhibition: % is set by controls: 0 for no effect and ±100 for the full control effect); conditions: Drosophila S3 cells, BODIPY lipid droplet/cell ratio, laser cytometry, cells loaded with oleic acid; for activity change, negative = inhibition: at 57.5 µM (top of the series)
Summary of the method: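 Cells seeded at 5,000 per well were treated with compounds over a concentration series and loaded with oleic acid (400 uM, as added). Lipid droplet fluorescence (488 nm excitation, 500-530 nm channel) was read by laser-scanning cytometry and normalized to 20 uM Triacsin C.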

[5] = molecular target: Ubiquitin carboxyl-terminal hydrolase 1 (Homo sapiens) (UniProt O94782); assay: Inhibitors of USP1/UAF1: Pilot qHTS (AID 504865); conditions: purified USP1/UAF1, Ub-rhodamine cleavage fluorescence; series mostly up to 114 µM;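 note: rhodamine fluorescence freed from ubiquitin-rhodamine substrate followed over time; top concentration of the series differs between compounds; % is set by controls: 0 for no effect and ±100 for the full control effect; nearly all actives have a fitted effect of over 35% in size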
Ubiquitin carboxyl-terminal hydrolase 1 (Homo sapiens), sequence (O94782 whole entry, looked up): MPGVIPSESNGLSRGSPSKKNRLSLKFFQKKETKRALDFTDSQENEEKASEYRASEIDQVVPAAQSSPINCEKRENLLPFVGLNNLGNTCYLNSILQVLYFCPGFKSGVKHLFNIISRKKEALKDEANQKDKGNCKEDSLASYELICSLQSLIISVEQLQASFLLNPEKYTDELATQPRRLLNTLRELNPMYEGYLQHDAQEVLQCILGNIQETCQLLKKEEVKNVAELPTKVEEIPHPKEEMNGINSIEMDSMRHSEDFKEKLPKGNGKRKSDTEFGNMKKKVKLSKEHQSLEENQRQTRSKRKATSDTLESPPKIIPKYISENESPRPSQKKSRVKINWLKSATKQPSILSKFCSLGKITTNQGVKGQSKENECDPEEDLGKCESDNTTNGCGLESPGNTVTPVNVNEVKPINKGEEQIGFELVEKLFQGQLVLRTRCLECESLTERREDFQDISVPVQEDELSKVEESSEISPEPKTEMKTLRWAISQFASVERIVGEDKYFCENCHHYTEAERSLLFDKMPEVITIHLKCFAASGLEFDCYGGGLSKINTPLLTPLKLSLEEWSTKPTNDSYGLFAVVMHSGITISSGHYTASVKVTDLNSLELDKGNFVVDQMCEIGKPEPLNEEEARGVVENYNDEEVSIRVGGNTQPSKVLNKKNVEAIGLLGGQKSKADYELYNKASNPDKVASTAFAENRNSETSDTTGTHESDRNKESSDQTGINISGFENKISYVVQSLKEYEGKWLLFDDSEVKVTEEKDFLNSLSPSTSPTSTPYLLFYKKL
Summary of the method: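 USP1/UAF1 complex (1nM) preincubated with compound 15 min at room temperature, then Ub-Rho substrate (150nM final) added. Fluorescence read kinetically at 480/540 nm, 6 reads every 60 seconds. Buffer: 50mM HEPES pH 7.8, 0.5mM EDTA, 0.1 mg/ml BSA, 1mM TCEP, 0.01% Tween-20.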

[6] = molecular target: DNA dC->dU-editing enzyme APOBEC-3G (Homo sapiens) (UniProt Q9HC16); assay: qHTS for inhibitors of Vif-A3G interactions: Validation (AID 588379); conditions: Vif-A3G protein interaction assay; series mostly up to 46.1 µM; note: 0% is about no effect
DNA dC->dU-editing enzyme APOBEC-3G (Homo sapiens), sequence (Q9HC16 whole entry, looked up): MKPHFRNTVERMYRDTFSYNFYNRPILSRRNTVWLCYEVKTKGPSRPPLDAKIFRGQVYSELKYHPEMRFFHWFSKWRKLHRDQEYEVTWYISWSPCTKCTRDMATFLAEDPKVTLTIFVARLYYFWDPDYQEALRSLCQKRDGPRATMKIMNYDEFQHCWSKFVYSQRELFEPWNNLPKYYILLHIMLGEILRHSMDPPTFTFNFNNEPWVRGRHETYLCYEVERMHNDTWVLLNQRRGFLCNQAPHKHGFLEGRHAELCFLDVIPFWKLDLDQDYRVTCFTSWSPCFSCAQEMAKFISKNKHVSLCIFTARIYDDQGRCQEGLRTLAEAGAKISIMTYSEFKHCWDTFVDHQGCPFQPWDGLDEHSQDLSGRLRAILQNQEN
Summary of the method: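 HeLa cells stably expressing Vif and A3G-eYFP, 700 cells/well, incubated overnight at 37 deg C, then exposed to compound overnight at 37 deg C. Inhibition of Vif-mediated degradation read as increased yellow fluorescence (Ex 488/Em 500-530) by laser-scanning cytometry.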

[7] = test system: Zika virus NS2B-NS3 protease; assay: Primary screen GU AMC qHTS for Zika virus inhibitors (AID 1347154); conditions: Zika NS2B-NS3 unlinked protease, AMC fluorogenic substrate; series mostly up to 54.1 µM;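 note: 0% = no-inhibitor control and -100% = no-enzyme control; nearly all actives have a fitted effect of over 70% in size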
Summary of the method: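 Unlinked Zika NS2B hydrophilic domain/NS3 protease domain noncovalent complex (25 nM final) in 10 mM Tris-HCl pH 8.0, 0.01% Tween 20, with AMC peptide substrate. Fluorescence (ex 340, em 450 nm) change over 15 min, room temperature; percent inhibition fitted to 4-parameter Hill equation.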

[8] = Primary qHTS for small molecule stabilizers of the endoplasmic reticulum resident proteome: Secreted ER Calcium Modulated Protein (SERCaMP) assay (AID 1508630); conditions: SH-SY5Y GLuc-SERCaMP (Gaussia luciferase released on ER calcium loss) secretion, thapsigargin, luminescence; series mostly up to 38.4 µM; note: % is set by controls: 0 for no effect and ±100 for the full control effect
Summary of the method: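 GLuc-SERCaMP-expressing SH-SY5Y cells, pretreated 16 h with compound, are challenged with thapsigargin to empty ER calcium stores; after 4 h, coelenterazine is added directly to the medium and luminescence is imaged.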

[9] = molecular target: Cytochrome P450 1A2 (Homo sapiens) (UniProt P05177); assay: p450-cyp1a2 (AID 410; calls by dose curve; note: potency is the fitted concentration of half-maximal effect;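 for activity change, negative = inhibition: -100% = full effect of reference inhibitor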); conditions: recombinant CYP1A2, luciferin-ME demethylation, luminescence; series mostly up to 57 µM
Cytochrome P450 1A2 (Homo sapiens), sequence (P05177 whole entry, looked up): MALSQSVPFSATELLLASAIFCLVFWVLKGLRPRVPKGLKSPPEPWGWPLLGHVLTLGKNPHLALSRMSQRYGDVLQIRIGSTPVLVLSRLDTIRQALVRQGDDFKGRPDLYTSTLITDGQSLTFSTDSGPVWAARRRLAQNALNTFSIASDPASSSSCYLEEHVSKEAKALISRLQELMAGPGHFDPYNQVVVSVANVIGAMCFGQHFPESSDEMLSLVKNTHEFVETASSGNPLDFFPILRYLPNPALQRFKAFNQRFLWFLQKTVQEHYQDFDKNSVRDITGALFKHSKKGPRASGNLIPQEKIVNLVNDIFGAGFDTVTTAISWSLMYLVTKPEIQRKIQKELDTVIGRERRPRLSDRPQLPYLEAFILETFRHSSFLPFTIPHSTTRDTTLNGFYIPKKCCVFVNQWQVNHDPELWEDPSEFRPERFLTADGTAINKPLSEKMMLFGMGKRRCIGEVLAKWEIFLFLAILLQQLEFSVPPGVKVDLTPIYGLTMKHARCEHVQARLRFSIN
Summary of the method: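 Inhibition was calculated relative to 57 uM furafylline (full inhibition). The reaction used human CYP1A2 at 20nM with Luciferin-ME at its Km, 100uM, driven by an NADPH-regenerating system for 60 min at room temperature.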

[10] = molecular target: Cytochrome P450 3A4 (Homo sapiens) (UniProt P08684); assay: qHTS Assay for Activators of Cytochrome P450 3A4 (AID 885); conditions: recombinant CYP3A4, Luciferin-PPXE luminescence, 60 min; series mostly up to 57.1 µM; note: nearly all actives have a fitted effect of over 65% in size
Cytochrome P450 3A4 (Homo sapiens), sequence (P08684 whole entry, looked up): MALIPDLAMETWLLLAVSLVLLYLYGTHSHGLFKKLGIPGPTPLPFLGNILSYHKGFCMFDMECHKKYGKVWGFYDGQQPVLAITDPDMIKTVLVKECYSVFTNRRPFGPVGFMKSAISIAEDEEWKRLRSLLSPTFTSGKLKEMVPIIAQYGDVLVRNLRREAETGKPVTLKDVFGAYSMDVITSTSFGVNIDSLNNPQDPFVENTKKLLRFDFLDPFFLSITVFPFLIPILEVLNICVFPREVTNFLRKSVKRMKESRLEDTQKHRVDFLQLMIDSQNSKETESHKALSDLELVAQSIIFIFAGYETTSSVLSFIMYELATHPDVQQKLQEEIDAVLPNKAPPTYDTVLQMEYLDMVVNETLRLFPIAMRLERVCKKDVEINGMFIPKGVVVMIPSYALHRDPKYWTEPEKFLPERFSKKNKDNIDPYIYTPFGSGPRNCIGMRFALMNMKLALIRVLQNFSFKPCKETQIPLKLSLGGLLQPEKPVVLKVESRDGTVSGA
Summary of the method: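 Human CYP3A4 (20 nM) with Luciferin-PPXE at 25 uM (its KM) in 200 mM KPO4; 10 min compound preincubation, then NADPH regeneration and 60 min reaction at RT. Luciferin read by luminescence; normalized to 57 uM ketoconazole full inhibition.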

[11] = AP1 Signaling Pathway (AID 357; active = well fitted curve in either direction with a large enough effect, not every such curve was filed as active; note: % is set by controls: 0 for no effect and ±100 for the full control effect); conditions: ME-180 AP-1-bla reporter, EGF-induced, beta-lactamase ratio, 5 h; series mostly up to 38 µM
Summary of the method: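 ME-180 cells with beta-lactamase reporter under AP-1 response element, stimulated with EC50 EGF; compounds tested in titration series, 5 h at 37 °C. CCF4 substrate added 2.5 h at room temperature; 460/530 nm emission ratio gave %activity and AC50.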

[12] = molecular target: Cytochrome P450 2D6 (Homo sapiens) (UniProt P10635); assay: qHTS Assay for Inhibitors and Substrates of Cytochrome P450 2D6 (AID 891); conditions: recombinant CYP2D6, luciferin-ME EGE luminescence; series mostly up to 57.1 µM; note: nearly all actives have a fitted effect of over 60% in size; note: potency is the fitted concentration of half-maximal effect
Cytochrome P450 2D6 (Homo sapiens), sequence (P10635 whole entry, looked up): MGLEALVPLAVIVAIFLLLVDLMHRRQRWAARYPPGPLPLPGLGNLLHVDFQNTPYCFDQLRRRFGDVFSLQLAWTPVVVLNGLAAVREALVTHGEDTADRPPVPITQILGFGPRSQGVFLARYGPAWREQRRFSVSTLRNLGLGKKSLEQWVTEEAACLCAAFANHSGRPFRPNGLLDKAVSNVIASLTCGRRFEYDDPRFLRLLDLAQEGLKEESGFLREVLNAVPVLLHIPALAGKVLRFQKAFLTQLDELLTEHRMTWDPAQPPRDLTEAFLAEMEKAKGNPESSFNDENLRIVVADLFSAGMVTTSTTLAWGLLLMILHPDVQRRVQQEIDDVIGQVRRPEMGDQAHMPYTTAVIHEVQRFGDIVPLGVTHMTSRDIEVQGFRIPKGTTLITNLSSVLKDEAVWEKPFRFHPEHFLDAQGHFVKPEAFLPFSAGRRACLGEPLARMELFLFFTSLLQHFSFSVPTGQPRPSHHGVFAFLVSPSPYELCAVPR
Summary of the method: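 Human CYP2D6 (5 nM) with 30 uM Luciferin-ME EGE (at Km) in 100 mM KPO4, compound preincubated 10 min, then NADPH regeneration system for 60 min at room temperature. Luciferin read by luminescence; normalized to 1.43 uM quinidine.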

[13] = molecular target: 3',5'-cyclic-AMP phosphodiesterase 4B (Homo sapiens) (UniProt Q07343); assay: qHTS Assay for Inhibitors of PDE-IV (AID 607; active = well fitted activation curve with a large enough effect in the main read-out, with a control signal flat, not every such curve was filed as active; note: % of control where 0% means no effect); conditions: HEK293 ACTOne CNG channel cells, membrane potential fluorescence; series mostly up to 22.9 µM
3',5'-cyclic-AMP phosphodiesterase 4B (Homo sapiens), sequence (Q07343 whole entry, looked up): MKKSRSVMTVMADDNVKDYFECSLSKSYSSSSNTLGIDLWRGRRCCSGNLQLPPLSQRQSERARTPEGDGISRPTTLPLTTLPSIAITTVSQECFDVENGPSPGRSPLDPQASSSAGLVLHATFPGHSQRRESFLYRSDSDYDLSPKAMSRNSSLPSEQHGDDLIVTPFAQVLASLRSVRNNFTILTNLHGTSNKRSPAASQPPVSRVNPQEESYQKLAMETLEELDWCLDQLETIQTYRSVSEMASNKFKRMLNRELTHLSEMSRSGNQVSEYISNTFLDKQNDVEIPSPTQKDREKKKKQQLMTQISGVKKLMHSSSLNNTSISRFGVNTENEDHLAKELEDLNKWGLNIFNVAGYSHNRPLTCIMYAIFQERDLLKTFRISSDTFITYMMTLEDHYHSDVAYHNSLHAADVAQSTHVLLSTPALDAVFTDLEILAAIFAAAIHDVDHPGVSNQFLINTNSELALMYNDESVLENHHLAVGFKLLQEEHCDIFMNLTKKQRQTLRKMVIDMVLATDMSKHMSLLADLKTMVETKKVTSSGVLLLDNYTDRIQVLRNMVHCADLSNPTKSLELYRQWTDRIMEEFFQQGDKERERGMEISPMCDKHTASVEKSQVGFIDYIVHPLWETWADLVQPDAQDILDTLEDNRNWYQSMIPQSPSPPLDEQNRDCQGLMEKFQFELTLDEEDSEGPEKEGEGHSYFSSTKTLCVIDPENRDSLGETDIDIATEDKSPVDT
Summary of the method: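 HEK293 ACTOne cells with CNG channel (1000/well), endogenous PDE4; membrane potential dye, compounds up to 22.9 uM final. Fluorescence Ex 535/Em 590; RO 20-1724 (100 uM final) as reference.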

[14] = measured here: cell count channel max response
[15] = measured here: lipid channel max response

CC(C)[C@@H]1CN[C@H](C(=O)O)[C@@H]1CC(=O)O
14.8%: max response [4, 14]
17.2%: max response [4, 15]
inactive: Potency [1] > 46 µM | Potency [2] > 46 µM | outcome [3] | activity change, negative = inhibition [4] 5.36% | Potency [5] | Potency [6] | Potency [7] | Potency [8]

C=C(C)CN1CC[C@@]23c4c5ccc(O)c4O[C@H]2c2[nH]c4ccccc4c2C[C@]3(O)[C@@H]1C5
inactive: Potency [9] | Potency [1] > 46 µM | Potency [2] > 46 µM | outcome [3] | Potency [10] | Potency [6] | Potency [7] | Potency [8]

C=C(C)[C@H]1C2C(=O)O[C@H]1[C@H]1OC(=O)[C@@]34O[C@@H]3C[C@]2(O)[C@@]14C
7.99%: max response [4, 14]
inactive: activity change, negative = inhibition [4] 2.82% | Potency [5] | Potency [6] | Potency [7] | Potency [8]
11%: max response [4, 15]

Oc1ccc2c3c1O[C@H]1c4[nH]c5c(c4C[C@@]4(O)[C@@H](C2)N(CC2CC2)CC[C@]314)C[C@]1(O)[C@H]2Cc3ccc(O)c4c3[C@@]1(CCN2CC1CC1)[C@@H]5O4
18.7%: max response [4, 15]
inactive: Potency [1] > 46 µM | Potency [2] > 46 µM | outcome [3] | activity change, negative = inhibition [4] -0.108% | Potency [6] | Potency [7] | Potency [8]
16.4%: max response [4, 14]

CC(C)(O)[C@@H]1[C@H]2OC(=O)[C@@H]1[C@]1(O)C[C@H]3O[C@]34C(=O)O[C@H]2[C@@]14C (tested in a mixture with another compound)
-8.87%: max response [4, 14]
-11.1%: max response [4, 15]
inactive: Potency [2] > 46 µM | activity change, negative = inhibition [4] -0.708% | Potency [5] | Potency [6] | Potency [7] | Potency [8]

O=C1NCN(c2ccccc2)C12CCN(C[C@H]1COc3ccccc3O1)CC2
active: Potency [9] 12.6 µM | Potency [12] 126 nM and 63.1 nM
inactive: outcome [11] | outcome [3] | Potency [6] | Potency [7] | Potency [8]

C=C(C)[C@H]1CN[C@H](C(=O)O)[C@@H]1CC(=O)O
-4.1%: max response [4, 15]
inactive: Potency [9] | Potency [1] > 46 µM | Potency [2] > 46 µM | outcome [3] | activity change, negative = inhibition [4] 2.85% | Potency [5] | Potency [6] | Potency [7] | Potency [8]
-5.55%: max response [4, 14]

CCCC(=O)OCC[N+](C)(C)C
inactive: outcome [11] | Potency [1] > 20.6 µM | Potency [7] | Potency [8]

CN1CCN(C(=O)OC2c3nccnc3C(=O)N2c2ccc(Cl)cn2)CC1 (configuration not stated)
inactive: outcome [11] | Potency [7] | Potency [8]

O=C(O)[C@@H]1C[C@H]2C[C@@H](CP(=O)(O)O)CC[C@H]2CN1
-9.16%: max response [4, 14]
-11.2%: max response [4, 15]
inactive: Potency [1] > 46 µM | Potency [2] > 46 µM | activity change, negative = inhibition [4] -1.59% | Potency [5] | Potency [6] | Potency [7] | Potency [8]

C=CCN1C[C@H](C)N([C@@H](c2ccccc2)c2ccc(C(=O)N(CC)CC)cc2)C[C@H]1C
14.7%: max response [4, 14]
20%: max response [4, 15]
inactive: Potency [1] > 46 µM | Potency [2] > 46 µM | outcome [3] | Potency [13] | Potency [10] | activity change, negative = inhibition [4] 7.78% | Potency [5] | Potency [6] | Potency [7] | Potency [8]

CN(C(=O)Cc1ccccc1)[C@H](CN1CCCC1)c1ccccc1
active: Potency [12] 3.16 µM
inactive: Potency [9] | Potency [1] > 46 µM | Potency [2] > 46 µM | outcome [3] | Potency [5] | Potency [6] | Potency [7] | Potency [8]

NC(N)=Nc1ccc2[nH]c3c(c2c1)C[C@]1(O)[C@@H]2Cc4ccc(O)c5c4[C@]1(CCN2CC1CC1)[C@@H]3O5
2.17%: max response [4, 14]
1.06%: max response [4, 15]
inactive: Potency [9] | Potency [1] > 46 µM | Potency [2] > 46 µM | outcome [3] | Potency [13] | activity change, negative = inhibition [4] -1.94% | Potency [5] | Potency [6] | Potency [7] | Potency [8]

O=C(O)Cc1cccnc1C(=O)O
-8.51%: max response [4, 14]
inactive: Potency [2] > 46 µM | outcome [3] | activity change, negative = inhibition [4] 3.53% | Potency [5] | Potency [6] | Potency [7] | Potency [8]
-2.88%: max response [4, 15]

Cc1ccc(C[N+](C)(C)C)o1
inactive: Potency [2] > 46 µM | activity change, negative = inhibition [4] 4.98% | Potency [5] | Potency [6] | Potency [7] | Potency [8]
30.2%: max response [4, 15]
20.9%: max response [4, 14]

CCOC(=O)c1cc2c(cn1)[nH]c1ccccc12
inactive: outcome [11] | Potency [1] > 20.6 µM | Potency [7] | Potency [8]

C/C(O)=C(/C#N)C(=O)Nc1cc(Br)ccc1Br
inactive: outcome [11] | Potency [2] > 46 µM | Potency [13] | Potency [10] | Potency [12] | Potency [6] | Potency [7] | Potency [8]
active: Potency [9] 5.01 µM and 2.51 µM

NC[C@@H](CC(=O)O)c1ccc(Cl)cc1
inactive: outcome [11] | Potency [9] | Potency [2] > 20.6 µM and > 46 µM | outcome [3] | Potency [12] | Potency [6] | Potency [7] | Potency [8]
